Among the data in PubChem BioAssay (NCI) are growth values, retold here.

This is part of a sample that, as a whole, favours compounds with a hit. Of some 83,000 tested, about 20% had one in any assay.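 A percent growth of 40 corresponds to 60% growth inhibition; 0 means no net growth; -100 means all cells died. Active threshold: below 10.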 Values without a mark were called inactive. Active and inactive are the calls of the source.

Test systems include SR leukemia; RPMI-8226 leukemia; OVCAR-8 ovarian; OVCAR-5 ovarian; OVCAR-4 ovarian; SK-OV-3 ovarian; IGROV1 ovarian; OVCAR-3 ovarian; HS 578T breast; NCI/ADR-RES ovarian.
Assay in all cases: NCI-60 one-dose screen, 48 h (100 = growth as untreated, 0 = no growth, -100 = all killed)
Settings in all cases: 10 µM unless noted

`O=C(O)c1ccc(OCc2ccccc2)cc1`: the growth in the experiment on SR leukemia is 99.8%; in the experiment on RPMI-8226 leukemia, 97.5%; with OVCAR-8 ovarian, 97.9%; with OVCAR-5 ovarian, 93.5%; with OVCAR-4 ovarian it was 102%; in the experiment on SK-OV-3 ovarian, 98.8%. The growth is 91.1% in the experiment with IGROV1 ovarian, 118% in the experiment on OVCAR-3 ovarian, 96% with HS 578T breast and 104% with NCI/ADR-RES ovarian.
`N#Cc1ccc(OC(=O)Nc2c(Cl)cc(Cl)cc2Cl)cc1`: the growth in the experiment on SR leukemia was 101%; in the experiment with RPMI-8226 leukemia, 107%; in the experiment on OVCAR-8 ovarian it was 105%; in the experiment with OVCAR-5 ovarian, 103%; in the experiment with OVCAR-4 ovarian, 109%; with SK-OV-3 ovarian it was 99.7%. Further, the growth in the experiment on IGROV1 ovarian was 98.7%; with OVCAR-3 ovarian, 112%; in the experiment on HS 578T breast it was 106%; in the experiment with NCI/ADR-RES ovarian it was 111%.
Turning to `CC(C)C1CCC(C)C(O)C1` (centres undefined), the growth is 96.1% in the experiment with SR leukemia; 101% in the experiment with RPMI-8226 leukemia; 99.1% in the experiment with OVCAR-8 ovarian; 108% in the experiment with OVCAR-5 ovarian; 108% in the experiment with OVCAR-4 ovarian; 106% with SK-OV-3 ovarian. In addition, the growth in the experiment with IGROV1 ovarian is 104%; in the experiment on OVCAR-3 ovarian, 105%; in the experiment with HS 578T breast it was 93.5%; in the experiment on NCI/ADR-RES ovarian, 103%.
On to `C#CCSc1nnnn1-c1ccccc1`, for which the growth in the experiment with SR leukemia is 86.9%; with RPMI-8226 leukemia, 72.4%; in the experiment on OVCAR-8 ovarian it was 80.9%; with OVCAR-5 ovarian, 92%; with OVCAR-4 ovarian, 92.6%; in the experiment on SK-OV-3 ovarian, 104%. For the same molecule, the growth in the experiment with IGROV1 ovarian is 92.8%; in the experiment with OVCAR-3 ovarian, 79.1%; in the experiment on HS 578T breast, 102%; in the experiment on NCI/ADR-RES ovarian, 86.7%.
Take `C=COC(=O)C(C)(C)C`: the growth is 91.2% with SR leukemia; 99.2% in the experiment with RPMI-8226 leukemia; 107% with OVCAR-8 ovarian; 106% in the experiment on OVCAR-5 ovarian; 108% in the experiment with OVCAR-4 ovarian; 107% with SK-OV-3 ovarian. Besides, the growth was 96.7% with IGROV1 ovarian, 107% in the experiment on OVCAR-3 ovarian, 101% with HS 578T breast and 101% in the experiment on NCI/ADR-RES ovarian.
For `CC1CCC(C)(C)c2ccccc21` (centres undefined), the growth in the experiment with SR leukemia was 107%; in the experiment on RPMI-8226 leukemia it was 117%; in the experiment with OVCAR-8 ovarian, 105%; in the experiment with OVCAR-5 ovarian it was 92.4%; in the experiment with OVCAR-4 ovarian it was 98.2%; in the experiment with SK-OV-3 ovarian, 101%. Besides, the growth with IGROV1 ovarian was 98.4%; in the experiment with OVCAR-3 ovarian, 114%; with HS 578T breast, 105%; with NCI/ADR-RES ovarian, 101%.
Regarding `CSCCC(NC(=O)C(Cl)Cl)C(=O)O` (centres undefined), the growth was 91.5% in the experiment on SR leukemia; 101% with RPMI-8226 leukemia; 96.7% in the experiment on OVCAR-8 ovarian; 94.7% in the experiment with OVCAR-5 ovarian; 115% in the experiment with OVCAR-4 ovarian; 85.6% in the experiment with SK-OV-3 ovarian. Besides, the growth is 105% in the experiment with IGROV1 ovarian, 106% in the experiment on OVCAR-3 ovarian, 97.8% in the experiment with HS 578T breast and 106% with NCI/ADR-RES ovarian.
As to `CCCc1cccc(CCC)c1NC(=O)Nc1cc(Cl)cc(Cl)c1`, the growth is 108% in the experiment on SR leukemia; 96.7% with RPMI-8226 leukemia; 101% with OVCAR-8 ovarian; 104% in the experiment with OVCAR-5 ovarian; 95.3% in the experiment on OVCAR-4 ovarian; 101% in the experiment on SK-OV-3 ovarian. For the same molecule, the growth with IGROV1 ovarian was 108%; in the experiment on OVCAR-3 ovarian it was 103%; in the experiment on HS 578T breast, 98.2%; with NCI/ADR-RES ovarian, 110%.
As to `O=C(O)Cc1ccc(Cl)cc1`, the growth with SR leukemia was 44.8%; with RPMI-8226 leukemia it was 99.1%; in the experiment with OVCAR-8 ovarian it was 97.7%; in the experiment with OVCAR-5 ovarian it was 111%; in the experiment on OVCAR-4 ovarian, 107%; with SK-OV-3 ovarian, 121%. Further, the growth with IGROV1 ovarian is 109%; in the experiment with OVCAR-3 ovarian, 150%; in the experiment on HS 578T breast it was 99.6%; in the experiment on NCI/ADR-RES ovarian, 109%.
As to `Nc1ccc2ccccc2c1-c1c(N)ccc2ccccc12`, the growth in the experiment with SR leukemia was 4.26% (active); in the experiment on RPMI-8226 leukemia it was 24.9%; with OVCAR-8 ovarian it was 44%; with OVCAR-5 ovarian, 57.1%; in the experiment with OVCAR-4 ovarian, 66%; in the experiment on SK-OV-3 ovarian it was 30.8%. The growth is 45.8% in the experiment on IGROV1 ovarian, 5.64% (active) with OVCAR-3 ovarian, 35.6% with HS 578T breast and 16.5% with NCI/ADR-RES ovarian.
`O=Cc1ccc(F)cc1`: the growth in the experiment with SR leukemia was 111%; in the experiment on RPMI-8226 leukemia, 105%; with OVCAR-8 ovarian, 103%; in the experiment on OVCAR-5 ovarian, 102%; in the experiment on OVCAR-4 ovarian it was 106%; in the experiment on SK-OV-3 ovarian, 109%. Besides, the figures for the growth in the experiment on IGROV1 ovarian, in the experiment on OVCAR-3 ovarian and in the experiment on NCI/ADR-RES ovarian were 95.2%, 111% and 107%, respectively.
In the case of `Clc1cccc(Cl)c1CSc1nc2ccccc2n2cccc12`, the growth in the experiment with SR leukemia is 71.9%; in the experiment on RPMI-8226 leukemia it was 96.1%; in the experiment with OVCAR-8 ovarian it was 104%; with OVCAR-5 ovarian, 106%; with OVCAR-4 ovarian it was 70.4%; with SK-OV-3 ovarian it was 88.6%. In addition, the growth with IGROV1 ovarian is 76.4%; with OVCAR-3 ovarian it was 92.5%; in the experiment with HS 578T breast, 113%; with NCI/ADR-RES ovarian it was 101%.
Consider `CCCCOC(=O)c1ccc(NC(=O)CCl)cc1`, for which the growth in the experiment with SR leukemia was -30.8% (active); in the experiment with RPMI-8226 leukemia it was 19.5%; in the experiment on OVCAR-8 ovarian, 42.2%; in the experiment on OVCAR-5 ovarian it was 101%; in the experiment with OVCAR-4 ovarian it was -53% (active); in the experiment on SK-OV-3 ovarian, 105%. Moreover, the growth in the experiment with IGROV1 ovarian was -49.5% (active); in the experiment on OVCAR-3 ovarian, -83.5% (active); with HS 578T breast, 79.9%; in the experiment with NCI/ADR-RES ovarian, 65.2%.
On to `CC1(C)CCC(C)(C)NC(=S)N1`, for which the growth in the experiment on SR leukemia was 92.1%; in the experiment with RPMI-8226 leukemia, 96.4%; in the experiment on OVCAR-8 ovarian, 106%; in the experiment on OVCAR-5 ovarian, 102%; in the experiment with OVCAR-4 ovarian it was 107%; in the experiment on SK-OV-3 ovarian, 105%. For the same molecule, the growth with IGROV1 ovarian was 121%; with OVCAR-3 ovarian it was 111%; with HS 578T breast, 109%; in the experiment with NCI/ADR-RES ovarian, 108%.
As to `N#Cc1ccc(OC(=O)Nc2cc(Cl)cc(Cl)c2)cc1`, the growth with SR leukemia was -30.4% [100 µM] (active); with RPMI-8226 leukemia it was -13% [100 µM] (active); with OVCAR-8 ovarian, 7.55% [100 µM] (active); in the experiment with OVCAR-5 ovarian it was 9.02% [100 µM] (active); in the experiment on OVCAR-4 ovarian, 11.4% [100 µM]; in the experiment on SK-OV-3 ovarian, -6.95% [100 µM] (active). In addition, the growth in the experiment with IGROV1 ovarian was 18% [100 µM]; in the experiment with OVCAR-3 ovarian it was 7.77% [100 µM] (active); in the experiment with HS 578T breast, -11.5% [100 µM] (active); in the experiment on NCI/ADR-RES ovarian it was -4.12% [100 µM] (active).
